Bioassay records: PubChem BioAssay, National Center for Advancing Translational Sciences (NCATS)
TRb-SRC2 inh – TRbeta-SRC2 interaction inhibition. TRbeta-SRC2 peptide binding, fluorescence polarization; receptor liganded with 1 µM T3. AID 1469. 0.065% of 280,000 active. Potency, µM (top dose mostly 106 µM), inactives show at the top dose activity change, negative = inhibition, actives largely listed as inhibitors;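 note: plate controls were bound peptide for no effect and peptide without receptor for full effect; nearly all actives have a fitted effect of over 50% in size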
Target sequence (P10828 whole entry, looked up): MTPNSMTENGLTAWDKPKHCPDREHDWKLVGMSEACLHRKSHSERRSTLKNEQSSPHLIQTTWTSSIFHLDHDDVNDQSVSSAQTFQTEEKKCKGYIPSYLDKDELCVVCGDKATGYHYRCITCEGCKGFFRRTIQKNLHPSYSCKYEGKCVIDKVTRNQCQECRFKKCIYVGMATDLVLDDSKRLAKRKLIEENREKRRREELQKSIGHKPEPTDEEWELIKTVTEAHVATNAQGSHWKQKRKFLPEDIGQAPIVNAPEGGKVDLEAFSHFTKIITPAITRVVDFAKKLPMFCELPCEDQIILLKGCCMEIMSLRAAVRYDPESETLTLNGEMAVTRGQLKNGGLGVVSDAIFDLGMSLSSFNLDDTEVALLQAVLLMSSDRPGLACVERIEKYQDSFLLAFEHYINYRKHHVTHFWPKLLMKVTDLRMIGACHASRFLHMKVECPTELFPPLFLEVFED
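Polarization signal, normalized between peptide-alone and full complex controls, measured compound effects on T3-liganded human TRb LBD (0.6 uM) binding 20 nM Texas Red SRC2 peptide after 5 hr.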
Tau fluor cs – counter-screen for tau fibril formation inhibitors; AID 1463; Potency, µM (series often up to 57.7 µM), for inactives: top-dose activity change, negative = decrease; tau K18 P301L Alexa594 fluorescence, heparin fibrillization; 0.93% of 280,000 active; note: nearly all actives have a fitted effect of over 55% in size
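Human K18 P301L tau (15 uM unlabeled plus 0.24 uM Alexa 594-labeled, final) in 100 mM sodium acetate pH 7 was mixed with compound and 20 uM heparin and incubated 6 hr at 37 C.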
Tau fibril ThT – inhibitors of human tau fibril formation, thioflavin T binding. P10636. recombinant tau K18 P301L (four-repeat tau fragment), heparin-induced fibrillization, ThT fluorescence. Potency, µM (titrated, usually from 57.4 µM), for the others: at the highest dose activity, negative = inhibition, most hits filed as inhibitors. 2.1% of 270,000 active. AID 1460; note: nearly all actives have a fitted effect of over 55% in size
Target sequence (P10636 561-689 P618L limits assumed): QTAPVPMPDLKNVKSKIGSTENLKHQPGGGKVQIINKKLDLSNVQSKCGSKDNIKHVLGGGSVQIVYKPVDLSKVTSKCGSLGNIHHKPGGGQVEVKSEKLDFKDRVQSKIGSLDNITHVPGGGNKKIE
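Heparin-induced (20 uM) aggregation of recombinant human K18 P301L tau, 15 uM unlabeled with 0.24 uM labeled, pH 7 acetate buffer, 6 hr at 37 C with compound. Fibrils quantified by 30 uM ThT fluorescence after 1 hr ambient incubation.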
Tau fibril FP – inhibitors of human tau fibril formation | P10636 | AID 1468 | K18 P301L tau heparin fibrillization, Alexa594 FP, 6 h | 0.39% of 280,000 active | Potency, µM (top dose mostly 57.7 µM), without a hit: at the highest dose activity, negative = inhibition, hits mostly inhibitors; note: nearly all actives have a fitted effect of over 55% in size
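Quantitative HTS format: compounds meet 15 uM recombinant K18 P301L tau and Alexa 594-tau tracer in 100 mM sodium acetate pH 7; 20 uM heparin triggers fibrillization at 37 C over 6 hr; FP gives the signal.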
TR SRC2 fluor cs – alters Texas Red total fluorescence, flagging assay interference; TRb/SRC2 Texas Red total fluorescence interference; Potency, µM (series often up to 106 µM), without a hit: at the top dose fluorescence change, negative = quenching; 0.29% of 280,000 active; active = well fitted curve in either direction with a large enough effect; inconclusive = small, poorly fitted or top-dose-only effect
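Human TRb ligand-binding domain at 0.6 uM with 20 nM Texas Red SRC2 peptide in Tris buffer containing 1 uM T3 and 5% DMSO, incubated with compound 5 h at ambient temperature. Total fluorescence (555/632 nm) calculated as parallel + 2 × perpendicular.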
* marks the source's active call; other numbers are inactive results; ? = inconclusive; nt = no result shown; ! = a repeat was not active; [ ] = remark or other dose. An excerpt weighted towards active compounds, which were near 3.1% of everything screened. Unless noted, calls come from the whole dose curve; as a rule, active = well fitted curve in the direction sought with a large enough effect; inconclusive = small, poorly fitted or top-dose-only effect, or another doubt; inactive = no such curve, though single readings can be large; an effect the other way counts as inactive or inconclusive. Unless noted, % is set by controls: 0 for no effect and ±100 for the full control effect; potency is the fitted concentration of half-maximal effect.

SMILES	TRb-SRC2 inh	Tau fluor cs	Tau fibril ThT	Tau fibril FP	TR SRC2 fluor cs
Cc1ccc(C(C)(C)C)c(O)c1	0%[201 µM]	nt	nt	nt	-6%[201 µM]
C[C@@H](CN(C)C[C@H]1C(=O)O[C@@H]2C[C@@]3(C)CCC[C@]4(CO4)C3CC21)[C@H](O)c1ccccc1 (stereo partly specified)	-6%	-1%	-8%	2%	0%
COc1cccc(C=Nc2cc(C)cc(C)c2)c1O	-1%	5%	?	-5%	0%
CC(C)CC(=O)Nc1ncc([N+](=O)[O-])s1	2%	-12%	nt	-9%	-8%
CCOC(=O)/C(C#N)=C1\C(=O)N(Cc2ccccc2)c2ccccc21	6%	?	35µM*	?	-1%
Cc1ccc(N=Nc2[nH]c3ccccc3c2O)cc1	-5%	2%	7%	-11%	-5%
CC(=O)Nc1ccc(Nc2nc(C)c([N+](=O)[O-])c(Nc3ccccc3)n2)cc1	-2%[53 µM]	?	8.9µM*	18%	-4%[53 µM]
N=C(N)N1CCN(Cc2ccccc2)CC1	-1%	2%	-4%	3%	-1%
CCC1CN(C(=O)N2CCC(C(=O)NCc3ccco3)CC2)c2ccccc2O1 (stereo unspecified)	2%	3.5µM*[quencher]	16%	?	4%
O=C1CN(CC(=O)N2CCCCC2)c2ccccc2O1	2%	?	28µM*	?	0%
COc1ccccc1C(=O)Nc1ccc2nc(N3CCC(C)CC3)cc(C)c2c1	9%	7.9µM*[quencher]	8.9µM*	18%	-3%
O=C(Nc1ccc2nsnc2c1)N1CCCCCC1	-3%	0%	-10%	10%	-1%
Cc1ccc(/C=N/n2c(C)nc3ccccc3c2=O)o1	-3%	-6%	-6%	0%	-5%
Cc1ccccc1OCC(=O)NCC(c1ccc(Cl)cc1)N1CCOCC1 (stereo unspecified)	-2%	-11%	0%	3%	-8%
OCC1OC(n2cnc3ccccc32)CC1O (stereo unspecified)	-9%	-7%	-5%	-5%	1%
O=C(CSc1ncnc2c(-c3ccc(Cl)cc3)nsc12)c1ccccc1	-4%	?	18µM*	?	3%
CC(=O)NN1C(=O)/C(=C/c2ccc(Br)o2)SC1=S	22%	?	16µM*	?	17%
CCOc1ccc(/C=C/C(=O)Nc2sc3c(c2C(=O)OC)C(C(=O)OC)CC3)cc1 (stereo unspecified)	3%	?	3.2µM*	?	-23%
COC(=O)N1C(C)=Cc2ccccc2C1C/C(C)=C/C(C)=O (stereo unspecified)	4%	-3%	-1%	9%	-2%
CCCCOc1ccc(/C=C2/Sc3ccccc3C2=O)cc1	-25%	?	3.5µM*	1%	0%
CCC(C)C(=O)Nc1nc(C)c(-c2csc(Nc3cc(Cl)ccc3OC)n2)s1 (stereo unspecified)	-3%	13µM*[quencher]	?	7%	10%
CCCNc1c(F)c(F)c2c(C)c3ccccc3nc2c1F	5%	-23%	14µM*	6%	3%
COc1ccc(-n2c(N)c(C(=O)NCC3CCCO3)c3nc4ccccc4nc32)c(OC)c1 (stereo unspecified)	?	?	28µM*	-2%	-7%
CCc1ccc(NC2CC(=O)N(CCc3ccc(OC)c(OC)c3)C2=O)cc1 (stereo unspecified)	-5%	-6%	-10%	11%	-6%
COc1ccccc1CNC(=O)CSc1nc2nc(C)c(Cc3ccccc3Cl)c(C)n2n1	2%	-16%	?	-5%	0%
SMILES	TRb-SRC2 inh	Tau fluor cs	Tau fibril ThT	Tau fibril FP	TR SRC2 fluor cs
Oc1ccccc1/C=N/NC(=S)NC1CC2C=CC1C2 (stereo unspecified)	1%	?	-1%	5%	-1%
COc1ccc(N=Cc2sc(O)c3ccccc23)cc1	-1%	7.1µM*[quencher]	?	?	-23%
CC(=O)OC[C@@H]1O[C@@H](O/N=C2/C[C@@H](O)[C@@H](O)[C@@H]3[C@H]4C(=O)N(c5ccc(F)cc5F)C(=O)[C@@H]4CC[C@@H]23)[C@H](OC(C)=O)[C@H](OC(C)=O)[C@@H]1OC(C)=O	4%[11.2 µM]	-1%[11.6 µM]	-1%[11.5 µM]	-4%[11.6 µM]	0%[11.2 µM]
COC(=O)CCC(=O)OC1(C)C(=O)C2=CN(CC(C)C)C(c3ccc(OC)cc3)=CC2=C(Br)C1=O (stereo unspecified)	0%[11.2 µM]	-7%[11.6 µM]	10µM*!	8.9µM*!	-2%[11.2 µM]
Cc1ccc(-c2ccc(/C=C3\C(=O)ON=C3c3ccccc3)o2)c([N+](=O)[O-])c1	-8%	?	16µM*	-12%	-5%
COc1cccc(/C=N/N2C(=O)CSC2=S)c1O	-3%	?	16µM*	?	0%
CC(=O)c1cc(NC(=O)c2ccc(Cl)cc2)c(=O)oc1/C=C/N(C)C	-16%	-27%	10µM*	?	-2%
COc1ccc2c(c1)Cc1sc(NC(=O)c3ccco3)nc1-2	2%	?	?	7%	-10%
Cc1nn(CCc2nc(-c3ccco3)cs2)c2[nH]c(=O)cc(C(F)(F)F)c12	-24%	-16%	25µM*	?	-1%
COc1ccc(NC(=O)N2CCN(c3ccc([N+](=O)[O-])cc3)CC2)cc1	-7%	-8%	-1%	5%[2.34 µM]	0%
Cc1ccc(-n2nc(-c3ccc(OC(F)(F)F)cc3)cc2N)cc1C	-1%	11µM*[quencher]	?	9%	-4%
COc1ccc(-c2cc3ccc(O)c(CN4CCN(C)CC4)c3oc2=O)cc1OC	0%	3%	?	3%	-6%
NCC(c1ccccc1)c1c[nH]c2ccccc12 (stereo unspecified)	0%	-2%	5%	8%	1%
CCCCCCCCS(=O)C1CS(=O)(=O)CC1O (stereo unspecified)	5µM*	-6%	-5%	-10%	10µM*[fluorescent]
COCCNc1ncnc2c1cnn2-c1cc(Cl)ccc1C	-1%	4%	8%	1%	0%
O=C(NCC(c1ccco1)S(=O)(=O)c1cccs1)c1ccccc1F (stereo unspecified)	2%	-6%	-9%	-11%	1%
Cc1c(CC(=O)NCc2ccccc2)c(=O)oc2c(C)c(O)ccc12	2%	-9%	1%	-11%	3%
CCOC(=O)/C=C/CCCC=O	10%	-20%	-14%	?	-3%
COc1ccc(NC(=O)C(=O)NCCN2CCN(C(=O)c3ccco3)CC2)cc1	-10%	2%	-14%	-4%	-1%
COc1ccccc1N1CCN(c2ncnc3c2cnn3-c2cccc(Cl)c2)CC1	1%	-19%	?	4%	0%
CC(=O)Nc1ccc(C(=O)OCC(=O)N(Cc2ccccc2)C(C)(C)C)cc1	-2%	-28%	-12%	-7%	1%
COc1cccc(N=Nc2c(=O)[nH]n3c(C)cc(C)nc23)c1	3%	-8%	?	4%	-9%
CCCCn1cc(S(=O)(=O)c2ccc(OC)cc2)c(=O)c2cc(F)c(N3CCCC3)cc21	-4%	1%	2%	2%	7%
